PvdQ acylase – P. aeruginosa PvdQ acylase inhibition | purified PvdQ acylase, fluorescence plate reader | 340,000 compounds, 0.063% hits | inhibition, % at 10 µM; in the data active = inhibition above about 30%, passing the limit was not always enough;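 note: 0% = vehicle neutral wells and 100% = reference inhibitor wells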
SIRT5 inh – inhibitors of human sirtuin-5 desuccinylase; Q9NXA8; Purified SirT5, succinyl-peptide AMC, trypsin-coupled fluorescence; inhibition, % at 15 µM; 330,000 compounds, 1.1% hits; AID 652115; in the data active = inhibition above about 15%
Target sequence (Q9NXA8 whole entry, looked up): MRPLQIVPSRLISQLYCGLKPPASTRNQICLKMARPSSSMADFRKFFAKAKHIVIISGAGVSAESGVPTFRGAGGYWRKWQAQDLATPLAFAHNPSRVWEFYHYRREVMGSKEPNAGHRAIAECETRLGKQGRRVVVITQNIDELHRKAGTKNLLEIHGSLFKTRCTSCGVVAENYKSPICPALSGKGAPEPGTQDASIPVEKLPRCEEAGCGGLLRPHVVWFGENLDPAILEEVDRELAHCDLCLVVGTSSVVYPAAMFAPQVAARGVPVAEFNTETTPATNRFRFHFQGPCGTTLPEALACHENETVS
FGF22 binding – binders of recombinant human FGF22 by thermal shift. SYPRO orange fluorescence; percent of sucrose octasulfate shift, DMSO zero. Q9HCT0. activity (Tm shift, normalised), % at 9.99 µM. 340,000 compounds, 1.5% hits;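 active = mean Tm shift, scaled 0 neutral to 100 positive control, at about 1.3% or above, every replicate too, limit read from the data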
Target sequence (Q9HCT0 whole entry, looked up): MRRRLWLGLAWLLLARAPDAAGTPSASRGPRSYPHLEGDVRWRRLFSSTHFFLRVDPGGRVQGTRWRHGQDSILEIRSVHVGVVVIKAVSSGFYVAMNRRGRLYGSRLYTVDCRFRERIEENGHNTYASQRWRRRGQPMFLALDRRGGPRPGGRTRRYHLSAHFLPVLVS
PglD DTNB – inhibitors of Campylobacter jejuni PglD acetyltransferase | 360,000 compounds, 0.098% hits | purified PglD enzyme, DTNB colorimetric CoA detection | inhibition, % at 12.5 µM | AID 602405; in the data active = inhibition above about 16%, passing the limit was not always enough
dFosB activator – enhances mouse delta FosB homodimer DNA binding; P13346; purified delta FosB, TAMRA-CDK5 oligo fluorescence polarization; percent of positive-control signal above neutral wells; activation, % at 25 µM; 340,000 compounds, 0.99% hits;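 active = mean activation above about 17%, with every replicate also reaching it, limit read from the data, passing the limit was not always enough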
CDK5 p35 inh – inhibitors of human CDK5/p35 kinase; 330,000 compounds, 0.01% hits; Q00535+Q15078; inhibition, % at 10 µM; Recombinant CDK5/p35, ADP-Glo luminescence, 60 min;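 active = highest replicate inhibition of at least 50% and at least 75% of replicates reaching 50%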;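 note: plate controls were DMSO neutral control for no effect and GW8510 at 10 µM for full effect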
* = called active by the depositor; . = no result shown. Hits are enriched below; roughly 2.8% of the tested compounds scored in any of these assays.

SMILES	PvdQ acylase	SIRT5 inh	FGF22 binding	PglD DTNB	dFosB activator	CDK5 p35 inh
CO[C@H]1CN(C)C(=O)c2cc(NC(C)=O)ccc2OC[C@@H](C)N(Cc2cncnc2)C[C@H]1C	.	-1	0	-4	.	.
COc1ccc(S(=O)(=O)N(C)C[C@@H]2OCCCC[C@@H](C)Oc3ccc(NC(=O)Nc4ccc(C(F)(F)F)cc4)cc3C(=O)N([C@@H](C)CO)C[C@@H]2C)cc1	.	28*	0	-2	.	.
CNC[C@H]1Oc2cc(C#CC3(O)CCCC3)ccc2S(=O)(=O)N([C@@H](C)CO)C[C@@H]1C	.	-1	0	2	.	.
CCOc1ccc(-c2c(C(=O)N/N=C/c3c[nH]c4ccccc34)nnn2-c2nonc2N)cc1	9	5	43*	-1	10	-1
CCOC(=O)N1CCN(C(=O)C2CCN(S(=O)(=O)c3cc(C)ccc3OC)CC2)CC1	-10	.	0	4	-4	-2
Cc1cc2c(c(=O)n1Cc1ccccn1)C(c1ccc3c(c1)OCO3)C(C#N)=C(N)O2 (stereo not drawn)	-22	.	.	0	-3	-3
Cc1ccc(S(=O)(=O)Nc2ccc3c(c2)C(=O)N([C@@H](C)CO)C[C@@H](C)[C@@H](CN(C)C(=O)Nc2cccc4ccccc24)OCCCC[C@@H](C)O3)cc1	.	17*	0	-3	.	.
O=c1c(O)c(-c2ccccc2)oc2cc(O)cc(O)c12	3	.	0	2	-2	1
CC=Cc1ccc2n(c1=O)C[C@H]1[C@H](CO)[C@@H](C(=O)N[C@H](C)c3ccccc3)N(C(=O)c3cnccn3)[C@@H]21 (mixture of isomers)	.	1	0	-3	.	.
O=C(NCCOc1nc(N2CCCCC2)nc(N2CCCCC2)n1)Nc1ccccc1	2	-1	44*	4	-5	-1
CN(C)/C=N/S(=O)(=O)c1ccc(Cl)cc1	-11	-1	43*	4	0	-4
CCS(=O)(=O)Nc1ccc2c(c1)C(=O)N(C)[C@@H]1CC[C@H](CC(=O)NC)O[C@@H]1CO2	.	-3	0	1	.	.
CCC(=O)Nc1cccc(-c2cc3ccccc3oc2=O)c1	2	28*	0	.	-13	0
Cc1ccccc1-c1ccc2c(c1)O[C@H](CN(C)CC1CC1)[C@H](C)CN([C@@H](C)CO)S2(=O)=O	.	0	1	-1	.	.
COc1ccc(NC(=S)NNC(=O)c2ccc(S(=O)(=O)N3CCOCC3)cc2)cc1	-3	1	1.4*	3	2	2
Cc1ccc(-c2cnc3c(c2)C(=O)N([C@H](C)CO)C[C@H](C)[C@@H](CN(C)C(=O)Cc2ccccc2)O3)cc1	.	6	0	-3	.	.
Cc1ccc(NC(=O)c2ccc(Br)o2)cc1S(=O)(=O)N(C)C	0	0	43*	.	-15	3
Cn1nnnc1Sc1ccc([N+](=O)[O-])cc1Cl	4	17*	0	.	6	1
C[C@H]1CN([C@@H](C)CO)C(=O)c2cccc(NS(=O)(=O)c3cccs3)c2O[C@H]1CN(C)S(=O)(=O)c1cccs1	.	-1	0	-1	.	.
CCOC(=O)c1cc(-c2cccnc2)nn1-c1ccccc1C	-6	-2	44*	2	-4	-2
COc1ccc(CCNc2c3ccccc3nc3ccccc23)cc1OC	1	-10	0	-7	30*	2
O=C1c2cccc3c([N+](=O)[O-])ccc(c23)C(=O)N1CCc1ccccn1	0	-1	0	-1	2	-1
CC(=O)NS(=O)(=O)c1ccc(N2C(=O)c3ccccc3C2=O)cc1	0	15*	0	.	5	1
CN(C)CCN(Cc1ccco1)c1ccccn1	-13	.	43*	.	-3	1
O=C(C[C@H]1C[C@H]2c3cc(NC(=O)NC4CCCC4)ccc3O[C@H]2[C@H](CO)O1)NCCN1CCCCC1	.	-4	0	2	.	.
SMILES	PvdQ acylase	SIRT5 inh	FGF22 binding	PglD DTNB	dFosB activator	CDK5 p35 inh
COc1ccc(-n2nc(C(=O)NCC(=O)NCC3COc4ccccc4O3)c3ccccc3c2=O)cc1 (stereo not drawn)	4	0	43*	.	-9	4
CCCOc1ccc(C(=O)Nc2ccc(CN3CCOCC3)cc2)cc1	-16	9	0	3	-6	1
COc1cccc(NC(=O)N2CC(=O)N3[C@H](C2)[C@@H](c2ccc(C#CC4CCCC4)cc2)[C@@H]3CO)c1	.	16*	.	.	.	.
Cc1cc(C(=O)Nc2cccc3c2O[C@H](CN(C)S(=O)(=O)c2cn(C)cn2)[C@H](C)CN([C@H](C)CO)C3=O)n(C)n1	.	-2	0	1	.	.
CC(=O)Oc1ccc2oc(=O)c3c(c2c1)CCCN3C(=O)CN1CCN(c2ncccn2)CC1	0	.	.	1	-4	0
CN1N=C(C(F)(F)F)CC1=O	-3	0	44*	.	3	-6
CC(C)CC#Cc1ccc2c(c1)O[C@@H](CN(C)Cc1ccccn1)[C@@H](C)CN([C@H](C)CO)S2(=O)=O	.	8	0	0	.	.
c1cc2c(cc1C1CCCCC1)c1c3n2CCCNC3CCC1 (stereo not drawn)	1	.	.	.	25*	1
C[C@@H]1CN([C@H](C)CO)C(=O)Cc2cc(N(C)C)ccc2O[C@@H]1CN(C)C(=O)Nc1cccc2ccccc12	.	0	-1	-1	.	.
COCC(=O)N(C)C[C@@H]1Oc2cc(-c3ccncc3)ccc2S(=O)(=O)N([C@H](C)CO)C[C@@H]1C	.	0	0	-3	.	.
COc1ccc(Br)cc1-c1noc(-c2ccncc2)n1	-2	.	.	3	-6	1
C[C@H](CO)N1C[C@H](C)[C@@H](CN(C)Cc2ccc(Cl)c(Cl)c2)Oc2ccc(NC(=O)CCCCCC(=O)Nc3ccccc3N)cc2CC1=O	.	26*	-1	.	.	.
COCC(=O)N1CC[C@H]2[C@@H]1c1cc(-c3ccc(F)cc3)ccc1N(C)[C@H]2CO	.	8	0	-6	.	.
CN(CCCS(=O)(=O)[O-])c1ccc(/C=C/c2ccc3ccccc3[n+]2C)cc1	-4	-3	0	6	2	-1
Cc1noc(C)c1S(=O)(=O)Nc1ccc2c(c1)CC(=O)N([C@H](C)CO)C[C@H](C)[C@@H](CN(C)Cc1ccc(C(=O)O)cc1)O2	.	25*	0	.	.	.
C[C@@H]1CCCCO[C@@H](CN(C)C(=O)NC2CCCCC2)[C@H](C)CN([C@H](C)CO)C(=O)c2cc(NS(=O)(=O)c3ccccc3)ccc2O1	.	9	-1	0	.	.
O=C(NC1CCCCCC1)c1cccc(S(=O)(=O)N2CCOCC2)c1	-4	-5	0	.	-3	1
CC(C)NC(=O)N(C)C[C@@H]1Oc2c(NC(=O)Nc3ccccc3)cccc2C(=O)N([C@@H](C)CO)C[C@H]1C	.	2	0	3	.	.
COC(=O)c1ccc(/C=N/NC(=O)c2ccc3nc[nH]c3c2)cc1	-3	-4	0	-2	-4	1
O=C(CSc1nc2ccccc2[nH]1)NCc1ccc(F)cc1	-8	0	43*	7	-4	-2
Clc1ccc(C2=NCCN2)cc1	-10	112*	0	.	1	0
O=C(C1CC1)N1CC(=O)N2[C@H](CO)[C@H](c3ccc(C#CC4CCCC4)cc3)[C@@H]2C1	.	-7	.	.	.	.

From PubChem BioAssay
